Screening data from PubChem BioAssay.
TDP1 cell noCPT – qHTS for Inhibitors of human tyrosyl-DNA phosphodiesterase 1 (TDP1): qHTS in cells in absence of CPT. AID 686978, 2013. DT40 Tdp1-/- hTDP1 cells, no CPT, ATP luminescence, 48 h. Potency, µM (titrated, usually from 46.2 µM), actives largely listed as inhibitors. hit rate 15% among 420,000; further: nearly all actives have a fitted effect of over 55% in size
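Readout: luminescence from CellTiter-Glo after 30 min in the dark at RT. Cells: DT40 Tdp1-/- with stable hTDP1, 400/well. Exposure: compounds alone, ≥48 hr, 37 °C.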
ELG1 repair inh – qHTS screen for small molecules that inhibit ELG1-dependent DNA repair in human embryonic kidney (HEK293T) cells expressing luciferase-tagged ELG1. hit rate 2.3% among 330,000. HEK293T ELG1-luciferase reporter, luminescence, 16 h; DNA damage induced by 5-fluorouridine. AID 504467, 2011. Potency, µM (titrated, usually from 46.1 µM), usual class: inhibitors; further: nearly all actives have a fitted effect of over 55% in size
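Step one: seed 2,000 cells per well. Step two: pin-transfer compound or DMSO alongside 5-fluorouridine. Step three: incubate 16 hr, 37 °C, 5% CO2. Step four: add ONE-Glo, wait 30 min, read luminescence.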
TDP1 cell CPT – qHTS for Inhibitors of human tyrosyl-DNA phosphodiesterase 1 (TDP1): qHTS in cells in presence of CPT; chicken DT40 Tdp1-/-;hTDP1 cells + 20 nM CPT, ATP luminescence, 48 h; Potency, µM (doses to about 46.2 µM), actives largely listed as inhibitors; hit rate 12% among 420,000; AID 686979, 2013; further: nearly all actives have a fitted effect of over 55% in size
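Chicken DT40 Tdp1-/- cells complemented with human TDP1, 400 cells/well, exposed to compounds plus 20 nM camptothecin for at least 48 h at 37 C; viability read as ATP content by CellTiter-Glo luminescence.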
HT1080-NT tox – qHTS for induction of synthetic lethality in tumor cells producing 2HG: qHTS for the HT-1080-NT fibrosarcoma cell line; Potency, µM (titrated, usually from 46.1 µM), hits mostly cytotoxic; AID 686970, 2013; hit rate 1.6% among 360,000; HT-1080-NT fibrosarcoma viability, CellTiter-Glo ATP luminescence, 48 h;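 further: NT is the 2HG producing partner of a matched IDH1 knockdown line; nearly all actives have a fitted effect of over 55% in size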
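Compounds were tested in concentration-response format on HT-1080-NT cells for 48 hours at 37 degrees C. Cell viability came from CellTiter-Glo luminescence; curves were classified by r2, response magnitude and activity.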
IL1B secr inh – qHTS for Inhibitors of Inflammasome Signaling: IL-1-beta AlphaLISA Primary Screen. hit rate 4.7% among 360,000. activity change, % at 57.5 µM. THP-1 LPS/ATP IL-1B secretion, AlphaLISA, 16 h; active compounds read low; in the data active means activity change below about -50%; inconclusive means mostly about -30% to -49%
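Secreted IL-1B measured by AlphaLISA bead assay after 16 h compound exposure of THP-1 cells; compounds (final up to 57.5 uM) added 1 h before LPS (250 ng/mL) and ATP (1.25 mM) stimulation; lower signal means less secretion.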
HT1080 IDH1KD tx – qHTS for induction of synthetic lethality in tumor cells producing 2HG: qHTS for the HT-1080-IDH1KD cell line; HT-1080 IDH1 knockdown viability, ATP luminescence, 48 h; Potency, µM (doses to about 46.1 µM), actives largely listed as cytotoxic; hit rate 2% among 360,000
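CellTiter-Glo luminescence after 48 h compound exposure at 37 degrees C of IDH1-knockdown HT-1080 cells in 5% FBS RPMI. %Activity scaled between DMSO wells and cell-free media wells, with curves fitted and assigned curve classes.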
A number is an active result; 0 = inactive; ? = inconclusive; - = not tested or not shown; ! = not active in a repeat; [ ] = another dose, or the depositor's remark. The list is not random: actives were taken first. Their share in the collection is about 19%. Unless noted, the call rests on the fitted dose curve; in most records, active means well fitted curve in the direction sought with a large enough effect; inconclusive means small, poorly fitted or top-dose-only effect, or another doubt; inactive means no such curve, though single readings can be large; an effect the other way counts as inactive or inconclusive.

SMILES	TDP1 cell noCPT	ELG1 repair inh	TDP1 cell CPT	HT1080-NT tox	IL1B secr inh	HT1080 IDH1KD tx
CC(C)Cn1nc(C(=O)N2CCc3ccccc32)c2ccccc2c1=O	?	?	?	0	0	0
COc1ccccc1NC(=S)N(CCN1CCCCCC1)Cc1cccs1	9.2µM	0	?	0	0	0
O=C(Cn1c(=O)oc2cc(S(=O)(=O)NCc3ccccc3)ccc21)NCc1ccc(Cl)cc1	?	-	13µM	-	-	-
O=C1C(=C(c2ccccc2)c2ccccc2)Nc2ccccc21	15µM	?	13µM	?	0	?
COC(=O)C(CCSC)NC(=O)Cn1ncc2c(=O)oc3ccccc3c21 (stereo not given)	0	?	?	0	-55	0
Cn1c(=O)[nH]c(=O)c2c1nc(N1CCNCC1)n2Cc1ccccc1	0	0	0	0	0	0
COc1cc(/C=C(/C(=O)O)c2ccc(-c3ccccc3)cc2)cc(OC)c1OC	?	0	?	?	0	9.2µM
CC(/C=C\C=C\c1ccccc1)=N\NC(=O)c1cncc(Br)c1	7.3µM	?	7.3µM	0	0	0
COc1ccc(NC(=O)C2(C)Cc3c(-c4ccc5c(c4)OCO5)ccnc3O2)cn1 (stereo not given)	2.59µM	-	3.26µM	?	0	2.91µM
C=CCn1c(=N)n(CC(=O)OCC)c2ccccc21	0	0	0	0	0	0
CCN(CC)C(=O)CSc1nnc2[nH]c(=O)cc(C)n12	0	-	0	-	-	-
COc1ccc(N2CCN(C(=O)COC(=O)c3ccc(-n4nc(C)cc4C)cc3)CC2)cc1	0	0	?	0	0	0
CC(C)CC1NC(=O)N(CC(=O)N2c3ccccc3NC(=O)C2(C)C)C1=O (stereo not given)	0	0	0	0	0	0
COc1ccc([C@@H]2CC(=O)[C@@H]3CN(S(=O)(=O)c4ccc(Cl)cc4)[C@H](c4ccc(C)cc4)C[C@@H]3N2S(=O)(=O)c2ccccc2)cc1	?	-	?	0	0	0
CCCCCCn1c(=O)n2n(c1=O)[C@@H]1CN(S(=O)(=O)c3ccc(C)cc3)C[C@]1(O)[C@@H](OC(=O)NCc1ccccc1F)C2	?	-	?	?	0	?
COc1ccc(-c2cc(C)no2)cc1S(=O)(=O)NCc1cccs1	14.6µM	-	14.6µM	-	-	-
O=C1CC/C=C\C[C@@H](CC(=O)N(CCO)Cc2ccccc2)C(=O)N[C@H](Cc2ccccc2)CO1	?	?	0	0	0	0
Fc1ccc(C2=NC(c3cccc(C(F)(F)F)c3)=Nc3ccccc3N2)cc1	18µM	-	?	-	-	-
CCc1ncnc2cc(OC)c(OC)cc12	0	-	?	-	-	-
CCOC(=O)c1c(C)n(-c2ccc(C)cc2)c2ccc(OCC(O)CN3CCN(C)CC3)cc12 (stereo not given)	?	?	0	21µM	-58	18µM
CC(C)(O)CC[C@@H](O)[C@](C)(O)C1CC[C@@]2(O)C3=CC(=O)[C@]4(O)C[C@@H](O)[C@@H](O)C[C@]4(C)C3CC[C@]12C (stereo not given in full)	?	0	?	0	0	0
O=C(c1ccc2c(=O)n(Cc3ccco3)c(=S)[nH]c2c1)N1CCN(Cc2ccc3c(c2)OCO3)CC1	11µM	-	14µM	0	-	0
CCN(Cc1ccccc1)S(=O)(=O)c1cc(C(=O)NC2CCCCCC2)ccc1OC	?	?	23µM	0	0	0
O=C(NCCCNC(=O)c1c(Cl)cccc1Cl)c1c(Cl)cccc1Cl	0	-	0	0	0	0
Cc1cn(-c2ccccc2)c(C)c1/C=N\Nc1nc(N2CCOCC2)nc(N2CCOCC2)n1	?	8.2µM	?	0	0	0
SMILES	TDP1 cell noCPT	ELG1 repair inh	TDP1 cell CPT	HT1080-NT tox	IL1B secr inh	HT1080 IDH1KD tx
COc1cccc(NC(=O)c2cnc(SCC(=O)NCc3ccc4c(c3)OCO4)n(C)c2=O)c1	12µM	?	21µM	0	0	0
O=c1[nH]c(=S)[nH]cc1Oc1ccc(Cl)cc1	0	-	0	0	0	0
COc1cc(OC)c2c(-c3ccccc3)cc(=O)oc2c1C(CCN1CCCC1)c1ccc2c(c1)OCO2 (stereo not given)	?	0	?	0	0	?
c1ccc(-c2cn(CC3CCCCC3)nn2)cc1	12.6µM!	?	?	0	0	0
COc1ccccc1CNC(=O)[C@H](C)NC(=O)C1CCN(C(=O)[C@@H](N)C(C)C)CC1	0	0	0	0	0	0
C[C@H](CO)N1C[C@H](C)[C@@H](CN(C)C(=O)c2ccncc2)OCc2cnnn2CCCC1=O	0	-	0	0	0	0
COCCNC(=O)Nc1ccc2nc(-c3cccs3)c(-c3cccs3)nc2c1	?	?	?	0	-54	0
O=C(Nc1cccc(C(F)(F)F)c1)C(Sc1n[nH]c(=O)[nH]c1=O)c1ccccc1 (stereo not given)	0	?	0	0	?	0
COCCn1c(SCC(=O)NC2(C#N)CCCCC2)nc2ccccc2c1=O	0	0	0	0	0	0
CC(Oc1ccc(F)cc1)c1ccnc2nc(/N=C/N(C)C)nn12 (stereo not given)	0	0	0	0	0	0
COc1ccc2[nH]c(=O)c(CN(Cc3cccnc3)C(=S)NCC3CCCO3)cc2c1 (stereo not given)	21µM	?	18µM	0	0	0
O=C(Cc1ccccc1)NC(NC(=S)Nc1cc(Cl)ccc1Cl)C(Cl)(Cl)Cl (stereo not given)	23µM	0	0	0	0	0
O=C(CN1CCCC1)Nc1ccc(-c2nc3cc(NC(=O)CN4CCCC4)ccc3o2)cc1	12µM	?	18µM	?	-56	?
COc1ccc(Cc2nnc(SCc3ccc([N+](=O)[O-])cc3)o2)cc1	?	23.1µM	?	0	?	0
CCOc1ccc(S(=O)(=O)N2CCC(C(=O)N3CCc4ccccc4C3)CC2)cc1	15µM	?	?	0	0	0
Cc1nn2c(-c3cccc(NC(=O)CN4CCOCC4)c3)nnc2c2ccccc12	12.6µM	-	29.1µM	0	-	0
CCn1c(Cn2nnc(-c3ccccc3)n2)nnc1SCC(=O)N1CCOCC1	0	0	0	0	0	0
Cc1cc(C2N=C(N)Nc3nc4ccccc4n32)c(C)n1-c1ccccc1Cl (stereo not given)	?	0	21µM	?	-56	?
COc1ccccc1N1CCN(C(=O)c2ccc3c(Cl)c4c(nc3c2)CCCC4)CC1	?	?	?	?	-87	?
CN(Cc1cnn(-c2ccccc2)c1)C(=O)c1cccc(S(=O)(=O)Nc2ccccc2F)c1	?	-	0	0	0	0
